Calls of active or inactive are those of the source. The calls were made as follows: active = hit-call score of the fitted dose curve at least 0.9, where 1 is the maximum; inactive = score below 0.9.
Experiment: BSK_3C_VCAM1: BioMAP Diversity Plus: 3C Assay for Vascular cell adhesion molecule 1 (VCAM1) Biomarker Activity (AID 2282999)
Conditions: BioMAP 3C HUVEC, VCAM1 ELISA, cytokine-stimulated; actives raise or lower the signal
Experimental: BSK_3C is a cell-based, multiplexed-readout assay that uses umbilical vein endothelium, a human vascular primary cell, with measurements taken at 24 hours after chemical dosing in a 96-well plate.BSK_3C_VCAM1 is an assay component measured in the BSK_3C assay. It measures VCAM-1 antibody related to regulation of gene expression using ELISA technology.Data from the assay component BSK_3C_VCAM1 was analyzed into 1 assay endpoint. This assay endpoint, BSK_3C_VCAM1, was analyzed with bidirectional fitting relative to DMSO as the negative control and baseline of activity. Using a type of binding reporter, gain or loss-of-signal activity can be used to understand changes in the signaling as they relate to the gene VCAM1. Furthermore, this assay endpoint can be referred to as a primary readout, because this assay has produced multiple assay endpoints where this one serves a signaling function. To generalize the intended target to other relatable targets, this assay endpoint is annotated to the cell adhesion molecules intended target family, where the subfamily is Immunoglobulin CAM.
The levels of cell surface (or secreted, indicated by the prefix "s") biomarker endpoints were measured by ELISA. Overt cytotoxicity to cells in confluent adherent cultures (all systems other than the BT system) was assessed by measuring total protein levels using sulforhodamine B (SRB) staining in parallel cultures at the time of biomarker measurements, indicated as SRB endpoints. For proliferation assays for adherent cell types, individual cell types are cultured at sub-confluence and relative cell numbers quantified by SRB staining at time points optimized for each system (48 h: 3C and CASM3C systems; 72 h: BT and HDF3CGF systems; 96 h: SAg system). SRB was performed by staining cells with 0.1% SRB after fixation with 10% TCA and reading wells at 560 nm.Viability and proliferation of PBMC (T cells) was quantified by Alamar Blue reduction for the SAg and BT systems. For PBMC viability (referred to as PBMC Cytotoxicity within the assay endpoint names), cells were plated (75,000/well in a 96-well plate) and then chemical samples added for 1 h before addition of activators, SEB and TSST-1 (20 ng/mL final concentration each). Cells were incubated for 90 h. Then, Alamar Blue (20 uL/well) (Invitrogen, Cat DAL1100) was added for 6 h, and the plates were read with a fluorescence microplate reader at 546/580 nm (excitation/emission). For PBMC proliferation, cells were plated and activated as above but incubated for only 16 h prior to addition of Alamar Blue. Plates were read after 6 h.

Row | Structure (SMILES) | outcome | AC50
1 | CCCC(=NOCC)C1=C(O)CC(CC(C)SCC)CC1=O (stereo not given) | inactive | 
2 | COP(=S)(OC)SCn1nnc2ccccc2c1=O | inactive | 
3 | COCc1cnc(C2=NC(C)(C(C)C)C(=O)N2)c(C(=O)O)c1 (stereo not given) | inactive | 
4 | CCOP(=S)(OCC)Oc1nc(Cl)n(C(C)C)n1 | inactive | 
5 | Cc1nc(N(C)C)nc(OC(=O)N(C)C)c1C | inactive | 
6 | CCCCC(O)(Cn1cncn1)c1ccc(Cl)cc1Cl (stereo not given) | inactive | 
7 | N#CN=C1SCCN1Cc1ccc(Cl)nc1 | inactive | 
8 | CC(C)Oc1cccc(NC(=O)c2ccccc2C(F)(F)F)c1 | inactive | 
9 | CC1(C)CCC(=Cc2ccc(Cl)cc2)C1(O)Cn1cncn1 (stereo not given) | inactive | 
10 | COC(=O)NS(=O)(=O)c1ccc(N)cc1 | inactive | 
11 | OC(c1ccc(Cl)cc1)(c1ccc(Cl)cc1)C(Cl)(Cl)Cl |  | 14.1 µM (active)
12 | Cc1ccc(N=CN(C)C=Nc2ccc(C)cc2C)c(C)c1 |  | 16.4 µM (active)
13 | Clc1nc(Cl)nc(Nc2ccccc2Cl)n1 | inactive | 
14 | COCC(C)N(C(=O)CCl)c1c(C)csc1C (stereo not given) | inactive | 
15 | Cc1cnc(C2=NC(C)(C(C)C)C(=O)N2)c(C(=O)O)c1 (stereo not given) | inactive | 
16 | O=P(O)(O)CCCl | inactive | 
17 | CCCCOCN(C(=O)CCl)c1c(CC)cccc1CC |  | 27.4 µM (active)
18 | CCNP(=S)(OC)O/C(C)=C/C(=O)OC(C)C (stereo not given) | inactive | 
19 | CO/N=C(/C1=NOCCO1)c1ccccc1Oc1ncnc(Oc2ccccc2Cl)c1F | inactive | 
20 | CCOC(=O)C(C)OC(=O)c1cc(Oc2ccc(C(F)(F)F)cc2Cl)ccc1[N+](=O)[O-] (stereo not given) | inactive | 

Row | Structure (SMILES) | outcome | AC50
21 | O=C(Nc1ccccc1-c1ccc(Cl)cc1)c1cccnc1Cl | inactive | 
22 | COP(=S)(OC)Oc1ccc([N+](=O)[O-])c(C)c1 | inactive | 
23 | CCNC(=O)NC(=O)C(C#N)=NOC | inactive | 
24 | COC(=O)N(C(=O)N1CO[C@@]2(C(=O)OC)Cc3cc(Cl)ccc3C2=N1)c1ccc(OC(F)(F)F)cc1 | inactive | 
25 | O=C(O)c1c(Cl)ccc2cc(Cl)cnc12 | inactive | 
26 | COCC(=O)N(c1c(C)cccc1C)C(C)C(=O)OC (stereo not given) | inactive | 
27 | COP(=O)(OC)O/C(C)=C/C(=O)N(C)C | inactive | 
28 | CS(=O)(=O)c1cc(C(F)(F)F)ccc1C(=O)c1cnoc1C1CC1 | inactive | 
29 | O=C1C2CC=CCC2C(=O)N1SC(Cl)(Cl)Cl (stereo not given) |  | 26.6 µM (active)
30 | CCSC(=O)N1CCCCCC1 | inactive | 
31 | Cc1c(COC(=O)[C@@H]2[C@H](/C=C(\Cl)C(F)(F)F)C2(C)C)cccc1-c1ccccc1 | inactive | 
32 | CCN(CC)C(=O)C(C)Oc1cccc2ccccc12 (stereo not given) | inactive | 
33 | Clc1cccc(C(Cl)(Cl)Cl)n1 | inactive | 
34 | CC1(C)C(C=C(Cl)Cl)C1C(=O)OC(C#N)c1cccc(Oc2ccccc2)c1 (stereo not given) | inactive | 
35 | CCOP(=O)(OCC)Oc1nc(Cl)c(Cl)cc1Cl | inactive | 
36 | CC(C)C1(C)N=C(c2ncccc2C(=O)O)NC1=O (stereo not given) | inactive | 
37 | O=c1n(Cl)c(=O)n(Cl)c(=O)n1Cl | inactive | 
38 | CCOc1cc(C(C)(C)C)ccc1C1COC(c2c(F)cccc2F)=N1 (stereo not given) |  | 28 µM (active)
39 | CCCCC(C#N)(Cn1cncn1)c1ccc(Cl)cc1 (stereo not given) | inactive | 
40 | COc1ccc(-c2ccccc2)cc1NNC(=O)OC(C)C | inactive | 

Source: PubChem BioAssay (EPA / NIEHS)
